Inconclusive results are not listed. Calls of active or inactive are those of the source. The calls were made as follows: active = hit-call score of the fitted dose curve at least 0.9, where 1 is the maximum; inconclusive = response in the unintended direction; inactive = score below 0.9.
Assays:
[1] = molecular target: human Leukotriene B4 Receptor 1 (LTB4-BLT1), LTB4R (gene 1241) (UniProt Q15722); assay: NVS_GPCR_hLTB4_BLT1: NovaScreen (NVS) G Protein-Coupled Receptor Assay for human Leukotriene B4 Receptor 1 (LTB4-BLT1) (AID 2283271)
human Leukotriene B4 Receptor 1 (LTB4-BLT1), LTB4R (gene 1241), sequence (Q15722 whole entry, looked up): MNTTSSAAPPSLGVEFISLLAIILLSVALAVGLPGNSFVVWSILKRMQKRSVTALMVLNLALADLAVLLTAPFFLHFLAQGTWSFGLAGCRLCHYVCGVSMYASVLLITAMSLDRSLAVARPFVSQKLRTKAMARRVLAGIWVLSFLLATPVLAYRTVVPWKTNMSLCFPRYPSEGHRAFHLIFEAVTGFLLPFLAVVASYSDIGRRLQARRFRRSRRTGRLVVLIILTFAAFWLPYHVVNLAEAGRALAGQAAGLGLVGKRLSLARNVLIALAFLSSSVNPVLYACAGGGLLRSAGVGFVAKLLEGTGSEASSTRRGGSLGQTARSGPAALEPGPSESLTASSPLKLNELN
Method in brief: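 Radioligand displacement binding on receptor extracted from human neutrophils, cell-free, 1 h after dosing; filter-based scintillation counting. Primary screen in duplicate at 25 uM, actives retested in concentration-response up to 50 uM; loss of signal versus DMSO.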

[2] = molecular target: D(1A) dopamine receptor (Homo sapiens) (UniProt P21728); assay: NVS_GPCR_hDRD1: NovaScreen (NVS) G Protein-Coupled Receptor Assay for human Dopamine Receptor D1 (DRD1) (AID 2283269)
D(1A) dopamine receptor (Homo sapiens), sequence (P21728 whole entry, looked up): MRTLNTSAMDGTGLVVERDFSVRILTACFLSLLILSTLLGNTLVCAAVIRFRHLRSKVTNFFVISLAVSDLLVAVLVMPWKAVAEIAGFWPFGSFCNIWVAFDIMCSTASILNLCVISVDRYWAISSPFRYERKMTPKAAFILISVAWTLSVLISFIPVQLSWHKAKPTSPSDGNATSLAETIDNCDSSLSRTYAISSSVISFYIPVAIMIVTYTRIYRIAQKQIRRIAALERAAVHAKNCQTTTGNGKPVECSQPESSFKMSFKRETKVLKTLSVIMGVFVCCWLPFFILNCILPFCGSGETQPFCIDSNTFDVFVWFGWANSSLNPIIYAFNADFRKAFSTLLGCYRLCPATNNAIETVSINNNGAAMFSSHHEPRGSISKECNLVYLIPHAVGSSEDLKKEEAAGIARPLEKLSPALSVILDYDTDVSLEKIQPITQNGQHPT
Method in brief: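 Cell-free competition with radioligand, filter-trapped and scintillation-counted 1 h post-dose, using HEK293-derived human D1 preparation. Duplicate single-point testing at 25 uM first, then concentration series for actives; DMSO served as baseline, loss-of-signal scored.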

[3] = molecular target: Muscarinic acetylcholine receptor M5 (Homo sapiens) (UniProt P08912); assay: NVS_GPCR_hM5: NovaScreen (NVS) G Protein-Coupled Receptor Assay for human Muscarinic, M5 Receptor (AID 2283275)
Muscarinic acetylcholine receptor M5 (Homo sapiens), sequence (P08912 whole entry, looked up): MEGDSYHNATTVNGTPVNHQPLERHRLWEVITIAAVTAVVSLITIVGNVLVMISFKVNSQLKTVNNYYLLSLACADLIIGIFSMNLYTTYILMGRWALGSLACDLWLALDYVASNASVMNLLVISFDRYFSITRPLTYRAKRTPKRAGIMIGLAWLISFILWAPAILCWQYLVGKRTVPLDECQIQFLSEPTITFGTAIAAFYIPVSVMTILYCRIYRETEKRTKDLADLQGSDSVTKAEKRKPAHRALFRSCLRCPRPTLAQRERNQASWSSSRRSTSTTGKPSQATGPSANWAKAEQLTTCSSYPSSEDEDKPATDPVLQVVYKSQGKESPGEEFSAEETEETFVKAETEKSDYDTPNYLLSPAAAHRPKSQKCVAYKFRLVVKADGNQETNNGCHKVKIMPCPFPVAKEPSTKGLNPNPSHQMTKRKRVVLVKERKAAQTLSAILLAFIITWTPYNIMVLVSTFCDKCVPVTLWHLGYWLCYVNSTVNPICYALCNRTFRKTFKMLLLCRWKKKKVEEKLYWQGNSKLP
Method in brief: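 Radioligand displacement on CHO-derived membrane preparations, 1 h, filter-based scintillation counting. Single-concentration duplicate screen at 25 uM; hits (e.g. 30% inhibition) retested in singleton concentration-response up to 50 uM. Loss of binding fitted versus DMSO.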

[4] = molecular target: human Neurokinin, NK2 Receptor, TACR2 (gene 6865) (UniProt P21452); assay: NVS_GPCR_hNK2: NovaScreen (NVS) G Protein-Coupled Receptor Assay for human Neurokinin, NK2 Receptor (AID 2283278);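 also: actives reduce bound radioligand signal relative to DMSO baseline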
human Neurokinin, NK2 Receptor, TACR2 (gene 6865), sequence (P21452 whole entry, looked up): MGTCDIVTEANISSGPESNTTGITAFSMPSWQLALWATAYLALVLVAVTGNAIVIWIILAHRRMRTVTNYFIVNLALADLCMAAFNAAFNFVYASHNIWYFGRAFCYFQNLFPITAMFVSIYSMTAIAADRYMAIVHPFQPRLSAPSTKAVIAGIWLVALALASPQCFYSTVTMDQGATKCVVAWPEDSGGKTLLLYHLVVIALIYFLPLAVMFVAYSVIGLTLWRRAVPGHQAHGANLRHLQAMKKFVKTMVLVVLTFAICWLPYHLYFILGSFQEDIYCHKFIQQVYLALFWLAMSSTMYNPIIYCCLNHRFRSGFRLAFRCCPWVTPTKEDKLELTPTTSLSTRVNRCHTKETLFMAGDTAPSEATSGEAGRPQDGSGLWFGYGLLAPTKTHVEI
Method in brief: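 Cell-free radioligand binding using receptor protein extracted from CHO cells; readings taken 4 hours after chemical dosing by filter-based scintillation counting. Primary screen ran single concentration (25 uM) in duplicate; actives followed up in concentration series, loss-of-signal versus DMSO baseline.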

[5] = molecular target: mouse Cholecystokinin, CCK1 Receptor (CCKA), Cckar (gene 12425) (UniProt O08786); assay: NVS_GPCR_mCCKAPeripheral: NovaScreen (NVS) G Protein-Coupled Receptor Assay for mouse Cholecystokinin, CCK1 Receptor (CCKA) (AID 2283285)
mouse Cholecystokinin, CCK1 Receptor (CCKA), Cckar (gene 12425), sequence (O08786 whole entry, looked up): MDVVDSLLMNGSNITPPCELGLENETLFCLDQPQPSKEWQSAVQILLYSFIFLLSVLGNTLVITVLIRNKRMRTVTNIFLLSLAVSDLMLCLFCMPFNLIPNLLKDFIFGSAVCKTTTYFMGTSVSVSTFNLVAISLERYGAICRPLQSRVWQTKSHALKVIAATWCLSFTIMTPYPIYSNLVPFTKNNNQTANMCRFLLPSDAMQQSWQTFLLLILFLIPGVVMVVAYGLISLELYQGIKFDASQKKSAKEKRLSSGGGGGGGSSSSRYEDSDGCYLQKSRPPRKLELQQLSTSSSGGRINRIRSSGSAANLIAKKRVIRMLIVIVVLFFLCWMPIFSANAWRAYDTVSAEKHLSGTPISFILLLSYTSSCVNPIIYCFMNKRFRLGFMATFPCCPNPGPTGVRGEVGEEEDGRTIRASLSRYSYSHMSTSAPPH
Method in brief: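 Radioligand competitive displacement on mouse pancreatic membranes, 2 h incubation; filter-based scintillation counting, loss of signal versus DMSO. Single-concentration screen at 25 uM in duplicate, actives retested in concentration-response up to 50 uM.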

[6] = molecular target: human Neurotensin Receptor (NTS), NTSR1 (gene 4923) (UniProt P30989); assay: NVS_GPCR_hNTS: NovaScreen (NVS) G Protein-Coupled Receptor Assay for human Neurotensin Receptor (NTS) (AID 2283279)
human Neurotensin Receptor (NTS), NTSR1 (gene 4923), sequence (P30989 whole entry, looked up): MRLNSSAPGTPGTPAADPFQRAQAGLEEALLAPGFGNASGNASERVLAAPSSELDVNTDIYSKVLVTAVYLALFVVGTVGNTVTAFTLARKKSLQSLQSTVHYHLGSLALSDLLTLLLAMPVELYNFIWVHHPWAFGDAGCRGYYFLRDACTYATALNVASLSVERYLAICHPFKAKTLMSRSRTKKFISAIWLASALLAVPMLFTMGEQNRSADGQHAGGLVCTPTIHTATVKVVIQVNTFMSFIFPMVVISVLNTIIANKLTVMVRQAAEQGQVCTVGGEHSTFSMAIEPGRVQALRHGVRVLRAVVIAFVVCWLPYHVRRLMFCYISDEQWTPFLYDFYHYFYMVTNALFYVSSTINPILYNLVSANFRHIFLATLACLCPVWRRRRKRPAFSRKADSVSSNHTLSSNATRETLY
Method in brief: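 Radioligand displacement on human NTSR1 protein from CHO cells, cell-free, 1 h, filter-based scintillation counting. Primary screen at 25 uM in duplicate; hits rerun in concentration-response up to 50 uM.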

[7] = molecular target: human Thromboxane A2 Receptor (TXA2), TBXA2R (gene 6915) (UniProt P21731); assay: NVS_GPCR_hTXA2: NovaScreen (NVS) G Protein-Coupled Receptor Assay for human Thromboxane A2 Receptor (TXA2) (AID 2283282);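 also: actives reduce bound radioligand signal relative to DMSO baseline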
human Thromboxane A2 Receptor (TXA2), TBXA2R (gene 6915), sequence (P21731 whole entry, looked up): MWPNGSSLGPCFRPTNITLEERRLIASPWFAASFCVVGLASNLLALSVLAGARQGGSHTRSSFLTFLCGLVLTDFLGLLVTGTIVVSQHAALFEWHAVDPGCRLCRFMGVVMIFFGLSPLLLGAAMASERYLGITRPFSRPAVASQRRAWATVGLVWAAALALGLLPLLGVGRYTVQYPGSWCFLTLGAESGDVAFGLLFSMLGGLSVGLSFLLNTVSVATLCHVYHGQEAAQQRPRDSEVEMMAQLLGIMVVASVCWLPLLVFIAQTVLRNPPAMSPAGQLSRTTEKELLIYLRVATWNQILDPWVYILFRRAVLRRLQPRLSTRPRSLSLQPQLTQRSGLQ
Method in brief: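 Cell-free radioligand binding on membrane protein from human platelets; radioligand displacement read by filter-based scintillation counting after 1 h. Primary screen in duplicate at 25 uM, actives then run in concentration series; loss of signal versus DMSO.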

[8] = molecular target: rat Serotonin, 5-Hydroxytryptamine Receptor 1 (5HT1), Non-Selective Binding, Htr1a (gene 24473) (UniProt P19327); assay: NVS_GPCR_r5HT1_NonSelective: NovaScreen (NVS) G Protein-Coupled Receptor Assay for rat Serotonin, 5-Hydroxytryptamine Receptor 1 (5HT1), Non-Selective Binding (AID 2283286)
rat Serotonin, 5-Hydroxytryptamine Receptor 1 (5HT1), Non-Selective Binding, Htr1a (gene 24473), sequence (P19327 whole entry, looked up): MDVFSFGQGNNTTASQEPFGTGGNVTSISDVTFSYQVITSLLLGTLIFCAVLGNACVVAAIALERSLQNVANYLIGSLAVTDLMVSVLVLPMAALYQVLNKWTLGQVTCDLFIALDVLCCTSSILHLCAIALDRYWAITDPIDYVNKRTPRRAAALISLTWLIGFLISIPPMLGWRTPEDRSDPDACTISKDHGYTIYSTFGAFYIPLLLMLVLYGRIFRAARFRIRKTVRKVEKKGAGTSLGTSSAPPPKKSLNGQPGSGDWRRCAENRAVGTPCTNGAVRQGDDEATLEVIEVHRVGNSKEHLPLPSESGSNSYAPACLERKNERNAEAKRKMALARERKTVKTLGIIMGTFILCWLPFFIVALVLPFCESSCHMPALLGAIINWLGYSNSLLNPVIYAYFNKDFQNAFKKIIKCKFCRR
Method in brief: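 Rat cortical membranes, radioligand displacement, 1 h incubation, read by filter scintillation. Primary screen in duplicate at 25 uM. Hits (e.g. ≥30% inhibition) went to concentration-response up to 50 uM, fitted as loss of binding versus DMSO.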

[9] = molecular target: human Vasopressin 1A Receptor (V1A), AVPR1A (gene 552) (UniProt P37288); assay: NVS_GPCR_hV1A: NovaScreen (NVS) G Protein-Coupled Receptor Assay for human Vasopressin 1A Receptor (V1A) (AID 2283284)
human Vasopressin 1A Receptor (V1A), AVPR1A (gene 552), sequence (P37288 whole entry, looked up): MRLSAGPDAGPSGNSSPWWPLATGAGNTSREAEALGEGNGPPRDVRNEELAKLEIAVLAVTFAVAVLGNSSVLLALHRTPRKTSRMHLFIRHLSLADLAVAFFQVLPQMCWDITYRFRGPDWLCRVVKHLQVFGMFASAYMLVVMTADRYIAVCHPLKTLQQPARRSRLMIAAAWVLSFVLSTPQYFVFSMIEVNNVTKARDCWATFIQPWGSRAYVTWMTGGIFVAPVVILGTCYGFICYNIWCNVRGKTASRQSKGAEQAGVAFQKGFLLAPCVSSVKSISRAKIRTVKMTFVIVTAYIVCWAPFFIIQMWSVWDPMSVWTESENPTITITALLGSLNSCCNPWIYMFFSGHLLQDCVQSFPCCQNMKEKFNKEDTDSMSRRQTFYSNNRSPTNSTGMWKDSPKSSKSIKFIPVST
Method in brief: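 Cell-free radioligand displacement on human platelet preparations, 1.5 h incubation, filter-based scintillation counting. Chemicals first tested in duplicate at 25 uM; actives then run in concentration-response up to 50 uM, loss of signal fitted against DMSO.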

[10] = molecular target: human Purinergic Receptor P2Y, P2RY1 (gene 5028) (UniProt P47900); assay: NVS_GPCR_hPY2: NovaScreen (NVS) G Protein-Coupled Receptor Assay for human Purinergic Receptor P2Y (AID 2283281)
human Purinergic Receptor P2Y, P2RY1 (gene 5028), sequence (P47900 whole entry, looked up): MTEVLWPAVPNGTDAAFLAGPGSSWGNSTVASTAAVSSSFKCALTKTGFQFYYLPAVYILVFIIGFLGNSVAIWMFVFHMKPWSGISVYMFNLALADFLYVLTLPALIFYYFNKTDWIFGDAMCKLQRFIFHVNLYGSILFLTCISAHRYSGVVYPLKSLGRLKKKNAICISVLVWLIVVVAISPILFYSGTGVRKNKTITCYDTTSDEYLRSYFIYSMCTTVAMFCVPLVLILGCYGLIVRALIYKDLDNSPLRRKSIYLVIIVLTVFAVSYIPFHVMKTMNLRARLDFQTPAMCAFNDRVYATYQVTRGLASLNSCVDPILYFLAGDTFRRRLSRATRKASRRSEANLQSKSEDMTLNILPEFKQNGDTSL
Method in brief: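 Cell-free radioligand binding using U937-derived protein, 1 h after dosing, filter-based scintillation counting. Screened in duplicate at 25 uM; actives rerun as concentration-response up to 50 uM; loss of signal versus DMSO.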

[11] = molecular target: human Opioid Receptor Delta 1 (Opiate D1), OPRD1 (gene 4985) (UniProt P41143); assay: NVS_GPCR_hOpiate_D1: NovaScreen (NVS) G Protein-Coupled Receptor Assay for human Opioid Receptor Delta 1 (Opiate D1) (AID 2283280)
human Opioid Receptor Delta 1 (Opiate D1), OPRD1 (gene 4985), sequence (P41143 whole entry, looked up): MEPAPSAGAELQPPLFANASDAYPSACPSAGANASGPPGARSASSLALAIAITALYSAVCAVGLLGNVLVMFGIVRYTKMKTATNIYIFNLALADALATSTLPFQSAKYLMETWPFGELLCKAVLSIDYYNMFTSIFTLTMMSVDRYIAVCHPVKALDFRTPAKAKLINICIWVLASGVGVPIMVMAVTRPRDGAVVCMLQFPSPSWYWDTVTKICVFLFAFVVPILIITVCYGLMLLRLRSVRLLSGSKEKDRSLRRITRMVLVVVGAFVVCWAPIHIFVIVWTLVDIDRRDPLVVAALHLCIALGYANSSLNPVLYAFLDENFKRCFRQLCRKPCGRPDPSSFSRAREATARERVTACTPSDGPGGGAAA
Method in brief: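 Radioligand displacement on membranes from CHO cells expressing the receptor, read by filter scintillation counting 1 h after dosing. Duplicate single-point screen at 25 uM, then concentration series for actives; loss of signal versus DMSO.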

**Q.** How did the outcome [1] turn out when `Cc1cccc(C)c1N` was run?
**A.** inactive

**Q.** Which results are given for `CC(C)(c1ccccc1)c1ccc(O)cc1`?
**A.** AC50 [2]: 25 µM (active); outcome [1]: inactive; outcome [3]: inactive; AC50 [4]: 25 µM (active); AC50 [5]: 18.2 µM (active)

**Q.** Which results are given for `Cc1cc2c3c(c1)C(c1ccccc1)=N[C@@H](NC(=O)c1ccncc1)C(=O)N3CC2`?
**A.** outcome [4]: inactive; outcome [6]: inactive; outcome [7]: inactive; AC50 [5]: 19.9 µM (active); AC50 [8]: 6.17 µM (active)

**Q.** `N#Cc1ccc(N(CC(N)=O)CC(F)(F)F)cc1C(F)(F)F` was tested. Which outcome [9] did it give?
**A.** inactive

**Q.** Which outcome [8] does the source give for `Cc1ccccc1[N+](=O)[O-]` here?
**A.** inactive

**Q.** `Cc1ccc(O)c(C)c1` was tested. Which AC50 [9] did it give?
**A.** 0.12 µM (active)

**Q.** How did the AC50 [7] turn out when `CCC(C)(CC)c1cc(NC(=O)c2c(OC)cccc2OC)on1` was run?
**A.** 1.03 µM (active)

**Q.** And the outcome [8]?
**A.** inactive

**Q.** Which AC50 [7] does the source give for `O=C(O)C(F)(F)C(F)(F)C(F)(F)C(F)(F)C(F)(F)C(F)(F)C(F)(F)C(F)(F)F` here?
**A.** 6.2 µM (active)

**Q.** With `CCCCCCCCCc1ccc(O)cc1` as the molecule, how does the outcome [10] read?
**A.** inactive

**Q.** Which AC50 [2] does the source give for `O=C(O)C(F)(F)C(F)(F)C(F)(F)C(F)(F)C(F)(F)C(F)(F)C(F)(F)C(F)(F)C(F)(F)F` here?
**A.** 16.8 µM (active)

**Q.** And the AC50 [11]?
**A.** 16.4 µM (active)

**Q.** And the outcome [10]?
**A.** inactive

**Q.** What about the AC50 [7] of the same molecule?
**A.** 25 µM (active)

**Q.** Which AC50 [2] does the source give for `CCC(C)(c1ccc(O)cc1)c1ccc(O)cc1` here?
**A.** 11.3 µM (active)

**Q.** What about the outcome [4] of the same molecule?
**A.** inactive

**Q.** And the AC50 [11]?
**A.** 13.2 µM (active)

From PubChem BioAssay (EPA / NIEHS)
